# PubChem BioAssay (Tox21)
# Results filed as inconclusive are left out. Entries that show only a call come without a potency. Values without a mark were called inactive. Active and inactive are the calls of the source. Calls follow the shape of the dose curve; as a rule, active = well fitted curve in the direction sought with a large enough effect in the repeat runs; inconclusive = weak or mixed curves; inactive = no such curve, though single readings can be large; an effect the other way counts as inactive or inconclusive.
# Key:
# [1] = biological target: Cytochrome P450 2C19 (Homo sapiens) (UniProt P33261); assay: Cytochrome P450 Family 2 Subfamily C Member 19 (CYP2C19) small molecule antagonists: luciferase reporter qHTS assay (AID 1671197); also: nearly all actives have a fitted effect of over 65% in size; as to activity change, negative = inhibition: series mostly up to about 120 µM
# In short: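 First, compounds are pinned into enzyme-substrate mix and held 10 min at room temperature. Second, NADPH regeneration solution is added and plates incubate 1 h at 37C. Third, detection reagent is added and luminescence read after 20 min.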
# [2] = biological target: Cytochrome P450 2C9 (Homo sapiens) (UniProt P11712); assay: Cytochrome P450 Family 2 Subfamily C Member 9 (CYP2C9) small molecule antagonists: luciferase reporter qHTS assay (AID 1671198); also: nearly all actives have a fitted effect of over 50% in size; as to activity change, negative = inhibition: series mostly up to about 120 µM
# In short: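 Enzyme-substrate mix preincubated with compound 10 min at room temperature; reaction started with NADPH regeneration solution, 1 h 37C. Luminescent luciferin product read after 20 min detection reagent.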
# [3] = biological target: Voltage-gated inwardly rectifying potassium channel KCNH2 (Homo sapiens) (UniProt Q12809); assay: Human Ether-a-go-go-Related Gene (hERG) channel small molecule antagonists: fluorescence cell-based qHTS assay (AID 1671200); also: nearly all actives have a fitted effect of over 50% in size;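 as to activity change, negative = inhibition: hERG-expressing U2OS cells given a thallium stimulus after FluxOR II dye loading; series mostly up to about 77 µM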
# In short: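 Quantitative HTS in hERG-U2OS cells: thallium entry through the channel reports activity, read as continuous 480/540 nm fluorescence over 2 min after stimulus addition.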
# [4] = biological target: Cytochrome P450 3A4 (Homo sapiens) (UniProt P08684); assay: Cytochrome P450 Family 3 Subfamily A Member 4 (CYP3A4) small molecule antagonists: luciferase reporter qHTS assay (AID 1671201); also: nearly all actives have a fitted effect of over 50% in size; as to activity change, negative = inhibition: series mostly up to about 120 µM
# In short: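 Inhibition of CYP3A4 is measured as loss of light: the enzyme converts a proluciferin substrate to luciferin, detected luminescently. Reaction ran 1 h at room temperature with NADPH regeneration after a 10 min compound preincubation.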
# [5] = biological target: Cytochrome P450 1A2 (Homo sapiens) (UniProt P05177); assay: Cytochrome P450 Family 1 Subfamily A Member 2 (CYP1A2) small molecule antagonists: luciferase reporter qHTS assay (AID 1671199); also: nearly all actives have a fitted effect of over 50% in size; as to activity change, negative = inhibition: series mostly up to about 120 µM
# In short: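 P450-Glo CYP1A2, 1536-well qHTS: enzyme/proluciferin substrate + cpd (DMSO), 10 min RT; NADPH regen, 1 h RT; detection reagent, 20 min; luminescence, RLU.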
# Potency is read from the fitted curve at half-maximal effect.
# Cytochrome P450 3A4 (Homo sapiens), sequence (P08684 whole entry, looked up): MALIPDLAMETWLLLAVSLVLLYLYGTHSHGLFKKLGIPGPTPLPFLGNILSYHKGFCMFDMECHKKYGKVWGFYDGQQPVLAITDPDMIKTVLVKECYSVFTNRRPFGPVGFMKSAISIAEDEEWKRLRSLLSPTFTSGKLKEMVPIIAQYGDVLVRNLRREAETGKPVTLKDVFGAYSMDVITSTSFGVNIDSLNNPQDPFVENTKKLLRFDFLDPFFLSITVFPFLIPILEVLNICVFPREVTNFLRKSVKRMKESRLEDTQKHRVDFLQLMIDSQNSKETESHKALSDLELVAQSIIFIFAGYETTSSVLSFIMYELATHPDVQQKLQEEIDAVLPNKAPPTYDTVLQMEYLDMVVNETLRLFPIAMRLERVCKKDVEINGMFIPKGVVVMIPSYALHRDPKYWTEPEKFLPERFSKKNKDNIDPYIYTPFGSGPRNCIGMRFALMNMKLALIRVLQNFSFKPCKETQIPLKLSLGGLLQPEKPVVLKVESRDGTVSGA
# Cytochrome P450 1A2 (Homo sapiens), sequence (P05177 whole entry, looked up): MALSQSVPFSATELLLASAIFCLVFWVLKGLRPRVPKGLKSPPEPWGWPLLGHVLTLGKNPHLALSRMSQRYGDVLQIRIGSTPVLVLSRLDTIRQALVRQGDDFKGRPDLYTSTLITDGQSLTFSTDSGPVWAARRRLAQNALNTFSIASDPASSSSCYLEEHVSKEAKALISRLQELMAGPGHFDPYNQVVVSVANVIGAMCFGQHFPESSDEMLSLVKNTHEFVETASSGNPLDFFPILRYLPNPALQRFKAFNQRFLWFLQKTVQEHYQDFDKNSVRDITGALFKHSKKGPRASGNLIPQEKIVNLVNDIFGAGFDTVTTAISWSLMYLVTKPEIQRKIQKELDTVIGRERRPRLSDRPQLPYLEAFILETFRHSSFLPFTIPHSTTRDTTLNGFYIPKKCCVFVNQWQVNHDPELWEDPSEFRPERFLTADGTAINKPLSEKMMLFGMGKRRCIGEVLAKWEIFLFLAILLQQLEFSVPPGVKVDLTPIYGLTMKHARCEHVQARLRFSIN
# Voltage-gated inwardly rectifying potassium channel KCNH2 (Homo sapiens), sequence (Q12809 whole entry, looked up): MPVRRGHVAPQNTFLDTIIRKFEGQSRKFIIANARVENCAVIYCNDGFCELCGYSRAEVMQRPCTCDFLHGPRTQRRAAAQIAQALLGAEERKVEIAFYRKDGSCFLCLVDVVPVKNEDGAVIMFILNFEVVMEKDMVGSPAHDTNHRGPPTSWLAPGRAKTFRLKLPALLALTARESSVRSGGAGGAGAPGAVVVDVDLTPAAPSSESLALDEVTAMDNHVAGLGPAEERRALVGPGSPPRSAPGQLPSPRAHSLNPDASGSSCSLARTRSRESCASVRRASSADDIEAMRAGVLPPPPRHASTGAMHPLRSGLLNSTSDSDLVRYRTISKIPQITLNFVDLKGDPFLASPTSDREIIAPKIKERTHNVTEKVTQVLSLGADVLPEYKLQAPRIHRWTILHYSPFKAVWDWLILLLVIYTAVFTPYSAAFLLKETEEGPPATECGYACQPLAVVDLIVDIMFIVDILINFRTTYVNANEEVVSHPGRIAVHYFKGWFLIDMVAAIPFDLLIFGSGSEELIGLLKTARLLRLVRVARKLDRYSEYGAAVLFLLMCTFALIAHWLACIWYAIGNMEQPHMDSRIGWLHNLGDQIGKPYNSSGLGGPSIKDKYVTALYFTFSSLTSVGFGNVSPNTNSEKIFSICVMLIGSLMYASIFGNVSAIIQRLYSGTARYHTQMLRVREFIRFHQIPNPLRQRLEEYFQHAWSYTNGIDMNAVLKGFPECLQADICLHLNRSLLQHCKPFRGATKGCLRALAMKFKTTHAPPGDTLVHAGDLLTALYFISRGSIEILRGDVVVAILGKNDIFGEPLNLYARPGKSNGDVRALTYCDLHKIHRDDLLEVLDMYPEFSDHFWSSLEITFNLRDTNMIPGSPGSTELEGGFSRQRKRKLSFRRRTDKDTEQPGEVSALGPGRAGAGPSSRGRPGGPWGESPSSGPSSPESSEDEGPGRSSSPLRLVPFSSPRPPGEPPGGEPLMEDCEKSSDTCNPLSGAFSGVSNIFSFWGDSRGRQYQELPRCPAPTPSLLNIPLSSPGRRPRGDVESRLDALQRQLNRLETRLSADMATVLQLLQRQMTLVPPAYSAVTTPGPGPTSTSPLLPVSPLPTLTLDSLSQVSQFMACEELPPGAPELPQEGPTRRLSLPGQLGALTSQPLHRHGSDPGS
# Cytochrome P450 2C19 (Homo sapiens), sequence (P33261 whole entry, looked up): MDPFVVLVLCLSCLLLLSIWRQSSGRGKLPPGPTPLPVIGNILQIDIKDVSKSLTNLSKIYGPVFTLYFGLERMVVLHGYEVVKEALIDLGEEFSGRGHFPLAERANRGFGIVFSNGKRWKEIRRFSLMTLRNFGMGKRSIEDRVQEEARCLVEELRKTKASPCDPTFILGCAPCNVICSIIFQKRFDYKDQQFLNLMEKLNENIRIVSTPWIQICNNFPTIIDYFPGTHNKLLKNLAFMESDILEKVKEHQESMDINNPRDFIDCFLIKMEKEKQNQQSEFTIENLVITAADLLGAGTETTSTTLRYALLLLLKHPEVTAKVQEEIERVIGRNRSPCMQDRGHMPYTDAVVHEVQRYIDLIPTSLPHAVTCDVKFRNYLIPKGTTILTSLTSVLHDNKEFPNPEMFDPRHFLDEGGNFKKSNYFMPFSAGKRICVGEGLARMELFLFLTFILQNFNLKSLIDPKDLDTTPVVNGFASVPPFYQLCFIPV
# Cytochrome P450 2C9 (Homo sapiens), sequence (P11712 whole entry, looked up): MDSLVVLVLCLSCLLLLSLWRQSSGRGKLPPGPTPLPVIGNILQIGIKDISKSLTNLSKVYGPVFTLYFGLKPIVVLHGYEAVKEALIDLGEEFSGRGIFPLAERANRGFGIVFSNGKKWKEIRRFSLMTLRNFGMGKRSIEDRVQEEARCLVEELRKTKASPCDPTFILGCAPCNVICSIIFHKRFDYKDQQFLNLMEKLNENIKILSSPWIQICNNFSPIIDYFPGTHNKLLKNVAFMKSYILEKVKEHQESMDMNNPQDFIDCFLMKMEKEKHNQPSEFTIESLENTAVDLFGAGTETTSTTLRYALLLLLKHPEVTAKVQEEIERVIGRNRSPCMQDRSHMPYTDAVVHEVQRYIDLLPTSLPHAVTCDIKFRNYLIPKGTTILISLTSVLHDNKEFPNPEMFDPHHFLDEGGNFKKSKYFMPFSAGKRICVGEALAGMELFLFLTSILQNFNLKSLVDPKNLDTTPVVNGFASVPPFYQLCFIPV
smiles,measurement,setting,value
CCCCCCCCCCCCC(=O)O,Potency,[1],71.3 µM (active)
same,Potency,[2],inactive
same,Potency,[3],inactive
same,Potency,[4],inactive
O=C(O)Cc1sc(-c2ccccc2)nc1-c1ccc(Cl)cc1,Potency,[1],inactive
same,Potency,[2],4.9 µM (active)
same,Potency,[3],inactive
same,Potency,[4],inactive
CCN(CC)CCOc1ccc2c(c1)C(=O)c1cc(OCCN(CC)CC)ccc1-2,Potency,[1],inactive
same,Potency,[2],inactive
same,Potency,[3],inactive
same,Potency,[4],inactive
Cn1c(NCCN(CCO)CCCc2ccc([N+](=O)[O-])cc2)cc(=O)n(C)c1=O,Potency,[1],inactive
same,Potency,[2],inactive
same,Potency,[5],inactive
same,Potency,[4],inactive
COC(=O)CSc1cc(N=c2sc(=O)n3n2CCCC3)c(F)cc1Cl,Potency,[1],31.7 µM (active)
same,Potency,[5],3.17 µM (active)
CCCCCCCCCCCCCCCBr,Potency,[1],inactive
same,Potency,[2],inactive
same,Potency,[3],inactive
same,Potency,[4],inactive
Oc1ccc(Cc2ccccc2)cc1,Potency,[1],20.8 µM (active)
same,Potency,[2],65.7 µM (active)
same,Potency,[3],inactive
same,Potency,[4],inactive
CN1CCN(C2=Nc3cc(Cl)ccc3Nc3ccccc32)CC1,Potency,[1],inactive
same,Potency,[5],inactive
CCCCCCCCCCCCCCCC(=O)OC/C=C(C)/C=C/C=C(C)/C=C/C1=C(C)CCCC1(C)C,Potency,[1],39.9 µM (active)
same,Potency,[2],35.6 µM (active)
same,Potency,[3],inactive
O=C(O)c1cn(C2CC2)c2cc(Cl)c(F)cc2c1=O,Potency,[1],inactive
same,Potency,[2],inactive
same,Potency,[3],inactive
same,Potency,[4],inactive
NC(N)=NN=C(/C=C/c1ccc([N+](=O)[O-])o1)/C=C/c1ccc([N+](=O)[O-])o1,Potency,[1],3.89 µM (active)
same,Potency,[2],24.5 µM (active)
same,Potency,[3],2.39 µM (active)
C=CC(=O)OCCOC(=O)CCC(=O)O,Potency,[1],inactive
same,Potency,[2],inactive
same,Potency,[3],inactive
same,Potency,[4],31.7 µM (active)
CCCCOCCOCCOCCOCCO,Potency,[1],inactive
same,Potency,[2],inactive
same,Potency,[3],inactive
same,Potency,[4],inactive
O=C(C(=O)c1ccc(Br)cc1)c1ccc(Br)cc1,Potency,[1],0.352 µM (active)
same,"activity change, negative = inhibition",[2],-0.879% [at 23.6 µM]
same,"activity change, negative = inhibition",[3],-1.71% [at 15.8 µM]
same,"activity change, negative = inhibition",[4],4.73% [at 23.6 µM]
Cc1cc(NC(=O)C(=O)O)cc(C)c1Oc1ccc(O)c2c1CCC2,Potency,[1],25.2 µM (active)
same,Potency,[2],35.6 µM (active)
same,Potency,[3],inactive
same,Potency,[4],inactive
CCCCCCCCCC(=O)OCC,Potency,[1],56.4 µM (active)
same,Potency,[2],inactive
same,Potency,[3],inactive
same,Potency,[4],inactive
CC1(C)CCC(C)(C)c2cc(NC(=O)c3ccc(C(=O)O)cc3)ccc21,Potency,[1],inactive
same,Potency,[5],inactive
same,Potency,[3],inactive
CCCCCCCCC(CO)CCCCCC (configuration not stated),Potency,[1],31.7 µM (active)
same,Potency,[2],25.2 µM (active)
same,Potency,[3],inactive
same,Potency,[4],inactive
CC(C)(C)c1ccc(OCC2CO2)cc1 (configuration not stated),Potency,[1],64.6 µM (active)
same,Potency,[2],72.4 µM (active)
same,Potency,[3],inactive
same,Potency,[4],inactive
CC(=O)O[C@H]1C[C@@H]2CC[C@@H]3[C@H](CC[C@@]4(C)[C@H]3C[C@H]([N+]3(C)CCCCC3)[C@@H]4OC(C)=O)[C@@]2(C)C[C@@H]1N1CCCCC1,Potency,[1],inactive
same,Potency,[5],inactive
same,Potency,[3],inactive
CCCCCCCCCCCCCCCCCBr,"activity change, negative = inhibition",[1],4.88% [at 23.6 µM]
same,"activity change, negative = inhibition",[5],-12.4% [at 23.6 µM]
same,"activity change, negative = inhibition",[3],7.46% [at 15.8 µM]
same,"activity change, negative = inhibition",[4],1.19% [at 23.6 µM]
O=C1Nc2cc(Cl)ccc2Oc2ccccc21,Potency,[1],15.5 µM (active)
same,Potency,[5],1.95 µM (active)
same,Potency,[3],inactive
same,Potency,[4],inactive
CC/C(=C\C(=N/O)C(N)=O)C(C)[N+](=O)[O-] (configuration not stated),Potency,[1],inactive
same,Potency,[5],inactive
same,Potency,[3],inactive
same,Potency,[4],inactive
CC(CN)CCCN (configuration not stated),Potency,[1],inactive
same,Potency,[5],inactive
same,Potency,[3],inactive
same,Potency,[4],6.33 µM (active)
CC(=O)[C@@]1(O)CC[C@H]2[C@@H]3C[C@H](C)C4=CC(=O)CC[C@]4(C)[C@H]3CC[C@@]21C,Potency,[1],1.95 µM (active)
same,Potency,[5],inactive
same,Potency,[3],inactive
same,Potency,[4],inactive
